The whole screen tested about 290,000 compounds, of which about 27,000 (9.3%) were called active. This is one part of a sample in which actives are shown more often than they occur. Unmarked numbers belong to inactive results. No stated cut-off is given here; in the data, active means inhibition mostly above about 28% (no sharp cut-off); inactive means mostly below about 43%.
Experiment: A qHTS for Small Molecule Inhibitors of Shiga Toxin; further: 0% is about no effect
Details: Vero cells, Shiga toxin protein synthesis inhibition reporter; at 38.7 µM, hits give high values

| SMILES | inhibition |
| --- | --- |
| Cc1cc(OC(C)C(=O)NC2CC(C)(C)NC(C)(C)C2)c2c(C)cc(=O)oc2c1 (stereo not drawn) | -4.82% |
| Cc1ccc(N(C(=O)CNC(=O)c2ccco2)C(C(=O)NC2CCCC2)c2ccncc2)cc1 (stereo not drawn) | -7.6% |
| O=C(c1cc(-c2cccc(O)c2)on1)N1CCc2ccccc2C1 | 35.6% (active) |
| CCc1ccc(/C=C2\SC(N3CCOCC3)=NC2=O)cc1 | 42.9% |
| CCOc1ccc(-n2c(SCC(=O)OC)nc3sc4c(c3c2=O)CCN(C)C4)cc1 | 11.7% |
| CCCCN(CC)C(=O)C1CCCN(S(=O)(=O)c2cccc3nsnc23)C1 (stereo not drawn) | -4.85% |
| CC(C)CC(=O)NC(=S)NCc1ccccc1 | -1.98% |
| COc1ccc2nc(Nc3nc4ccc(NC(C)=O)cc4s3)sc2c1 | 35.3% |
| CCS(=O)(=O)n1nc(-c2ccccc2)nc1SCc1ccccc1 | 115% (active) |
| COCCOC(=O)C1=C(C)NC(=O)NC1c1cc2c(cc1Br)OCO2 (stereo not drawn) | 13.8% |
| Cc1ccc(S(=O)(=O)N(CCCN(C)C)Cc2ccc3c(c2)OCO3)cc1 | 9.86% |
| Cc1ccc(F)cc1NC(=O)c1cccc(N(C)C)c1 | 116% (active) |
| CN(CCC(=O)Nc1cc(S(=O)(=O)N(C)C)ccc1Cl)CC(=O)Nc1ccc(F)cc1 | 1.75% |
| O=C(NCCc1ccccc1)C1CC1 | 8.81% |
| COc1ccc2cc(C(=O)O)n(CC(=O)c3ccccc3)c2c1 | -10.5% |
| NC(=O)c1cc2ccccc2o/c1=N/NC(=O)c1cccc(F)c1 | 13.8% |
| CCN(CC)C(=O)c1sc2nc(-c3ccccc3)ccc2c1N | 165% (active) |
| COc1ccc(N(C)C(=O)CCS(=O)(=O)c2cccc3nsnc23)cc1 | -7.02% |
| CCOc1ccc(CN(C)C(=O)c2ccc(=O)[nH]c2)cc1 | -3.04% |
| CC1(c2ccc3ccccc3c2)NC(=O)N(CC(N)=O)C1=O (stereo not drawn) | 17.6% |
| COc1ccc(-c2cn(-c3ccc(OC)cc3)c(=S)[nH]2)cc1 | 38.6% |
| Cc1ccc(N2CCN(c3ccc([N+](=O)[O-])cn3)CC2)c(C)c1 | -5.14% |
| Cc1ccc(-n2cc3ccc([N+](=O)[O-])cc3n2)cc1 | 57.1% (active) |
| O=C(COc1ccc2c3c(c(=O)oc2c1)CCCC3)NCC(O)c1ccccc1 (stereo not drawn) | -3.53% |

| SMILES | inhibition |
| --- | --- |
| COc1ccc(-n2nc3c(N4CCC(C(=O)NCc5ccccc5)CC4)nnc(C)c3c2C)cc1 | -7% |
| COc1ccc(C2CC(c3ccccc3)=NN2C(=O)CSc2nccc(=O)[nH]2)cc1 (stereo not drawn) | 50.8% (active) |
| CC1C(=O)N(Cc2ccccc2)c2ccccc2N1C(=O)c1ccccc1 (stereo not drawn) | 2.9% |
| COc1ccc(CCNC(=O)CN(C)S(=O)(=O)c2ccc3nc(C)sc3c2)cc1OC | 16.5% |
| COc1ccc(-c2nn(-c3ccccc3)cc2/C=N/Nc2ccccn2)cc1OC | 24.4% (active) |
| CCn1cc(C(=O)OCC(=O)Nc2cccc(C)c2)c(=O)c2ccc(C)nc21 | 12.3% |
| O=C(C1CCCN(S(=O)(=O)c2ccc([N+](=O)[O-])cc2)C1)N1CCCCC1 (stereo not drawn) | 2.21% |
| CSc1ccccc1NC(=O)c1cc(C2CC2)on1 | 19.8% (active) |
| Cc1cc(S(=O)(=O)c2cc3ccc(O)c(C)c3oc2=O)ccc1F | 23.1% |
| O=C(Nc1ccc(Br)cn1)c1ccc([N+](=O)[O-])cc1Cl | 119% (active) |
| CCOc1cc(CN2CCN(C(=O)CC(C)C)CC2)ccc1OC | 21.9% |
| CCS(=O)(=O)N1Cc2ccccc2CC1C(=O)Nc1ccc(OC)cc1OC (stereo not drawn) | 24.9% |
| COC(=O)CNC(=O)c1ccccc1F | -15.6% |
| CCOC(=O)c1c(NC(=S)NC(=O)/C=C/c2cccs2)sc(C)c1C | -10.9% |
| C/C(=N\NC(=O)c1cccc(N2CCCC2=O)c1)c1ccc(N)cc1 | 38.9% |
| COc1ccc(/C=C/C(=O)NC(=S)N2CCCC(C(N)=O)C2)cc1 (stereo not drawn) | 12.4% |
| Cc1ccccc1OCC(=O)Nc1nnc(S(=O)(=O)N2CCCC2)s1 | -10.5% |
| CC(=O)N1CCN(CC(=O)Nc2ccc(SC(F)F)cc2)CC1 | -12.2% |
| Nc1nonc1C(=O)NCCc1ccccc1 | 66.7% (active) |
| C/C(CC(=O)Nc1ccc(N(C)C)cc1)=N\NC(=O)c1ccccc1F | 121% (active) |
| O=C(Nc1ccccc1Cl)c1ccc2nsnc2c1 | 102% (active) |
| O=C(NCCc1ccccc1)C1CCN(S(=O)(=O)c2ccc(Br)s2)CC1 | 9.64% |
| O=C(COC(=O)Cn1cnc2ccccc21)Nc1cccc2c1C(=O)c1ccccc1C2=O | -13.5% |
| COC(=O)c1ccc2c(=O)n(CCN3CCOCC3)c(SCC(=O)Nc3cccc(OC)c3)nc2c1 | -7.42% |

Source: PubChem BioAssay AID2315 (National Center for Advancing Translational Sciences (NCATS), 2010)
